# Laboratory results published in PubChem BioAssay (NCI).
# About 83,000 compounds went through this panel and 20% of them were active in at least one assay; those are over-represented in the sample as a whole.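 The endpoint reported here, percent growth, reads 100 for growth as untreated, 0 for no net growth and -100 for all cells dead.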 Values without a mark were called inactive. Calls of active or inactive are those of the source. Rule for the calls: active = growth percent below 10; inactive = the rest.
# Test system: MDA-MB-468 breast
# Assay: NCI-60 one-dose screen, 48 h (100 = growth as untreated, 0 = no growth, -100 = all killed)
# Settings: 10 µM unless noted
row,SMILES,growth
1,CC[C@H](C)[C@H](NC(=O)[C@H](CCCNC(=N)N)NC(=O)[C@H](Cc1c[nH]c2ccccc12)NC(=O)[C@@H](NC(=O)[C@H](CCCCN)NC(=O)[C@H](CCCCN)NC(=O)[C@@H](NC(=O)[C@@H](NC(=O)[C@@H](NC(=O)[C@H](CCCCN)NC(=O)[C@H](Cc1ccccc1)NC(=O)[C@H](CCCCN)NC(=O)[C@H](CCCCN)NC(=O)[C@H](Cc1ccccc1)NC(=O)[C@@H](NC(=O)[C@@H](N)CCCCN)[C@@H](C)CC)[C@@H](C)O)[C@@H](C)CC)[C@@H](C)CC)C(C)C)C(=O)N[C@@H](Cc1ccccc1)C(=O)NCC(=O)N[C@@H](CCCNC(=N)N)C(=O)N[C@@H](Cc1ccccc1)C(N)=O,28.8%
2,CC(=O)OCC(=O)C1(O)C(C)CC2C3C=C(C)C4=Cc5c(cnn5-c5ccccc5)CC4(C)C3C(O)CC21C (stereo not given),-10.9% (active)
3,COc1ccc(-c2nc(SCCC(C)C)nc(N/N=C(/C)c3ccc(C)cc3)c2C#N)cc1,105%
4,COc1ccc(C(=O)Cn2c(C(=O)c3ccc(OC)cc3)nc3ccccc32)cc1,17%
5,NC1=NN=C2N(N)C(=O)c3cnn(-c4ccccc4)c3N2c2nc(-c3ccccc3)cc(-c3ccccc3)c21,110%
6,CC(C)c1[nH]ncc1-c1nc2ccc3[nH]ncc3c2c2c1CCCC2,69.3%
7,COc1cc2cc(C(=O)Nc3ccccc3)c(N)nc2cc1OC,-81.5% (active)
8,CCN1C(=O)C(C)C=C(C)C=C1C (stereo not given),110%
9,COc1cc(/C=C/C(=O)Nc2ccc3c(c2)/C(=C\c2cccn2C)C(=O)N3)cc(OC)c1OC,47.4%
10,Cc1c(-c2nc3ccc(F)cc3c(=O)[nH]2)c2ccccc2n1C,6.2% (active)
11,O=C(Nc1nc2ccc(O)cc2s1)c1cccc(C(F)(F)F)c1,84.6%
12,COc1ccc(/C=C/c2nnc(/C=C/c3ccc(OC)c(OC)c3)o2)cc1OC,19%
13,COc1cc(/C=C2\CCC/C(=C\c3cc(CN4CCCCC4)c(O)c(OC)c3)C2=O)cc(CN2CCCCC2)c1O,80.4%
14,CCOC(=O)c1ccc(NC(=O)Nc2nccs2)cc1,-30.4% (active)
15,CCNC(=O)CCCCC(=O)c1c(C)[nH]c(/C=C2\N=C(c3ccc[nH]3)C=C2OC)c1C,-22.7% (active)
16,COc1ccc(Br)c(C=O)c1,84.5%
17,COc1cc(/C=N\Nc2ccccc2)ccc1OC(=O)c1ccccc1,44.2%
18,O=C(CCn1c[n+](CC(=O)c2ccc(-c3ccccc3)cc2)c2ccccc21)Nc1cccc2cccnc12,-31.2% (active)
19,COc1ccc(S(=O)(=O)NCCCNc2cc(-c3c(-c4cccc(OC)c4)nc4sccn34)ccn2)cc1,11.3%
20,CCCC/C=C/[C@@H]1C[C@H]1CCO,96.1%

row,SMILES,growth
1,CCOC(=O)[C@]1(Br)CC[C@@]1(Br)C(=O)OCC,44.9%
2,Cc1nc2sc(C(=O)Nc3ccc(Cl)cc3)c(N)c2cc1C(O)c1ccccc1 (stereo not given),-0.107% (active)
3,CCC(=O)Oc1ccc(/C(=C(\C)c2ccccc2)c2ccc(OCCN3CCCCC3)cc2)cc1,70.3%
4,O=C(c1ccccc1)N(C(=S)NCCc1ccc(Cl)cc1)c1ccccc1,30.3%
5,c1ccc(-c2nc(N3CCCNCC3)c3nc(-c4ccccc4)oc3n2)cc1,-52.9% (active)
6,CN1C(=O)C(C(=O)/C=C/c2ccccc2C(=O)O)C(=O)N(C)C1=O,102%
7,O=C(Nc1ccc2cc3ccc(NC(=O)N4CCCCCC4)cc3nc2c1)N1CCCCCC1,-48.5% (active)
8,COc1ccc(/C=C(/C#N)n2nnc3cccc(F)c32)cc1,-5.27% (active)
9,CC(=O)N1N=C(c2ccc(C(F)(F)F)c(F)c2)CC1c1[nH]c(C)c(C(=O)NCC(F)(F)F)c1C (stereo not given),78.5%
10,CC1Cc2c(ncnc2-n2cnc3ccccc32)N(C)c2ccccc21 (stereo not given),9.47% (active)
11,COc1ccc2c(c1)cn1c3ccc(O)cc3nc(N)c21,14.2%
12,S=c1[nH]nc(Cc2ccccc2)c(=S)[nH]1,94.7%
13,O=C1c2ccccc2C(=O)c2c1oc1c2c(=O)[nH]c2ccc(Cl)cc21,-32.4% (active)
14,C[n+]1cc2cc3c(cc2c2ccccc21)OCO3,-21.2% (active)
15,COc1ccc(-c2nc3sccn3c2/C=C/C(=O)c2cc(OC)c(OC)c(OC)c2)cc1OC,-13.4% (active)
16,Fc1ccc(N/N=C/c2ccc(-n3cccn3)cc2)cc1,121%
17,C=C(C)[C@@H]1CC[C@]2(C(=O)NCCNCCNCCN)CC[C@]3(C)[C@H](CC[C@@H]4[C@@]5(C)CC[C@H](O)C(C)(C)[C@@H]5CC[C@]43C)[C@@H]12,-48.6% [100 µM] (active)
18,NC(C(=O)O)c1ccc([N+](=O)[O-])cc1 (stereo not given),111%
19,CC[C@]1(O)C[C@@H]2CN(CCc3c([nH]c4ccccc34)[C@@](C(=O)OC)(c3cc4c(cc3OC)N(C)[C@H]3[C@@](O)(C(N)=O)[C@H](O)[C@]5(CC)[C@@H]6C[C@@H]6CN6CC[C@]43[C@@H]65)C2)C1,43.8%
20,O=[N+]([O-])c1cccc(N=NNc2cccc([N+](=O)[O-])c2)c1,57.9%
